We go through 38 molecules from PubChem BioAssay (NCI).

The panel holds about 83,000 compounds, 20% with a hit somewhere; the sample as a whole holds those more often.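 Negative percent growth values reflect cell death: -40 means 40% of the cells present at the start died, and -100 means all died.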 The source made the active and inactive calls. The calls were made as follows: active = growth percent below 10; inactive = the rest.

One assay has as its system A549/ATCC NSCLC. Briefly: NCI-60 one-dose screen, 48 h (100 = growth as untreated, 0 = no growth, -100 = all killed). As to conditions: 10 µM unless noted.
Take `CCCOc1ccc2nc(NC(=O)OC)[nH]c2c1`: the growth is 12.8% (inactive).

For `NS(=O)(=O)c1ccc(CN=C2NC(=O)S/C2=C\c2ccc(Br)cc2)cc1`, the growth is 98.3% (inactive).

Take `N=C(N)c1ccc(-c2ccc(-c3ccc4ccccc4c3)s2)s1`: the growth was -36.3% (active).

Consider `COc1cc2nc(N3CCCC3)nc(Nc3ccccc3)c2cc1OC`, for which the growth is -39.8% (active).

With `C#Cc1cccc(NC(=O)c2ccccc2NC(=O)C=C)c1`, the growth is 98.1% [8.25 µM] (inactive).

As to `C#CC(F)(F)[C@]1(O)CC[C@H]2[C@@H]3CCC4=CC(=O)CCC4=C3[C@@H](c3ccc(C(C)=O)cc3)C[C@@]21C`, the growth was 73.4% (inactive).

Regarding `Cc1ccc(NC(=O)/C=C/c2ccccc2)c(C(N)=O)c1`, the growth is 25.7% (inactive).

Regarding `CCOc1cc2ncc(C#N)c(Nc3ccc(OCc4cccc(F)c4)c(Cl)c3)c2cc1NC(=O)CC1CCSS1` (stereo unspecified), the growth was -69.7% (active).

Consider `CCOC(=O)c1c(C(=O)OCC)c2cc(-c3ccn4c(C(=O)c5ccccc5)c(C(=O)OCC)c(C(=O)OCC)c4c3)ccn2c1C(=O)c1ccccc1`, for which the growth was 91.5% (inactive).

`NC(=O)c1cc(Br)ccc1NC(=O)/C=C/c1ccccc1`: the growth was 33.2% (inactive).

Take `COC(=O)[C@@H]1CCCN1C(=O)[C@@H]1CCCN1C(=O)[C@H](Cc1ccccc1)NC(=S)Nc1cc(C(F)(F)F)cc(C(F)(F)F)c1`: the growth is 15.6% (inactive).

In the case of `COc1ccc(-c2cc(=O)c3c(OC)c4ccoc4cc3o2)cc1`, the growth is 86.2% (inactive).

As to `NC(=NCCCC1(c2ccccc2)CCCC1)Nc1ccc(Cl)cc1`, the growth is 63.1% (inactive).

In the case of `COC(=O)c1ccc(Cn2cnc3c(N)ncnc32)cc1`, the growth is 104% (inactive).

For the molecule `Cc1ccc2oc(=O)cc(C3c4ccc([nH]4)C(c4cc(=O)oc5ccc(C)cc45)c4ccc([nH]4)C(c4cc(=O)oc5ccc(C)cc45)c4ccc([nH]4)C(c4cc(=O)oc5ccc(C)cc45)c4ccc3[nH]4)c2c1` (stereo unspecified), the growth was -24.6% (active).

Take `O=C1c2cccc3cccc(c23)C(=O)N1CCCCN1CCN(CCCCOc2ccc(-c3nc4ccc(N5CCOCC5)cc4[nH]3)cc2)CC1`: the growth is 39.6% (inactive).

For `Cn1cc(-c2nonc2-c2cn(C)c3ccc(F)cc23)c2cc(F)ccc21`, the growth was 47.9% (inactive).

Regarding `CCOC(=O)n1cc(-c2nonc2-c2cn(C)c3ncccc23)c2cc(F)ccc21`, the growth was 70.1% (inactive).

Consider `C=CC(COC(c1ccccc1)(c1ccccc1)c1ccccc1)N(CC)CC` (stereo unspecified), for which the growth was 63.1% (inactive).

In the case of `COCCNc1ccc2c3c(cccc13)C(=O)N(CCN(C)C)C2=O`, the growth is 5.73% (active).

Consider `O=C1CC(=NCC(=O)n2c(-c3ccccc3)nc3ccccc32)NN1`, for which the growth is 114% (inactive).

Take `CC/C=C\C[C@H]1C/C=C2/C(=O)C=C[C@H]2C/C=C\CCCC(=O)O1`: the growth was 29.5% (inactive).

As for `CCOC(=O)c1sc2nc(-c3cccc(OC)c3)nc(N3CCOCC3)c2c1C`, the growth was 84% (inactive).

On to `CC(=O)Nc1ccc(S(=O)(=O)Nc2cccc(-c3nc(-c4ccc(NC(=O)c5cccnc5)cc4Cl)no3)c2)cc1`, for which the growth was 44.2% (inactive).

For the molecule `COc1nc2c(c(=O)n1C)CN(Cc1ccccc1)C=N2`, the growth was 87.6% (inactive).

Consider `CCC(=O)c1ccc(Cl)s1`, for which the growth is 98.7% (inactive).

As to `O=S(=O)(Nc1ccc(I)cc1F)c1ccc(-c2cnc(C3CC3)o2)cc1`, the growth is 50.6% (inactive).

Consider `Cc1ccccc1COc1ccc(-c2onc(C)c2-c2ccc(Cl)cc2)cc1`, for which the growth was 49.3% (inactive).

Consider `O=C(/C=C/c1ccc(C(F)(F)F)cc1)Nc1ccc(C=C2c3ccccc3C(=O)c3ccccc32)cc1`, for which the growth was 44.6% (inactive).

As for `COc1cccc2c1C(=O)c1c(O)c3c(c(O)c1C2=O)C[C@](O)(C(=O)CO)C[C@H]3O[C@@H]1C[C@@H](NC(=O)CCCN(C)C2(c3ccc(F)cc3)CC3CCC2C3)[C@H](O)[C@@H](C)O1` (stereo partly specified), the growth is -80.1% (active).

For `O=C(O)c1ccc(NC(=O)c2ccc(-c3cccc([N+](=O)[O-])c3)o2)cc1`, the growth is 101% (inactive).

Regarding `O=c1cc(CSc2nnc(SCc3cc(=O)oc4c3ccc3ccccc34)o2)c2ccc3ccccc3c2o1`, the growth was 89.3% (inactive).

Regarding `O=C(COc1ccc(/C=C2\COc3ccccc3C2=O)cc1)Nc1nccs1`, the growth is 98.3% (inactive).

Consider `NC(=NCCCOc1ccc(Cl)cc1)Nc1ccc(Cl)cc1`, for which the growth is 24.1% (inactive).

As for `N#CN1CC[C@H](C(=O)Nc2cc3cc(C(N)=O)ccc3cn2)C1`, the growth was 1.68% (active).

With `N#CCCN=Nc1c(O)[nH]c2ccc(F)cc12`, the growth is 111% (inactive).

For `Nc1nc2ncc(CCNc3ccc(C(=O)O)cc3)nc2c(=O)[nH]1`, the growth was 105% (inactive).

Take `COc1cccc(-c2nc3sccn3c2-c2ccnc(NCCNS(=O)(=O)c3ccc(F)cc3)c2)c1`: the growth is 22.7% (inactive).

The next assay concerns 786-0 renal. The assay is described as above. As to conditions: 10 µM unless noted.
Take `CCCOc1ccc2nc(NC(=O)OC)[nH]c2c1`: the growth was 32.6% (inactive).

`NS(=O)(=O)c1ccc(CN=C2NC(=O)S/C2=C\c2ccc(Br)cc2)cc1`: the growth was 94.1% (inactive).

For the molecule `N=C(N)c1ccc(-c2ccc(-c3ccc4ccccc4c3)s2)s1`, the growth was -39.1% (active).

Consider `COc1cc2nc(N3CCCC3)nc(Nc3ccccc3)c2cc1OC`, for which the growth is -90.5% (active).

As to `C#Cc1cccc(NC(=O)c2ccccc2NC(=O)C=C)c1`, the growth is 89.9% [8.25 µM] (inactive).

As for `C#CC(F)(F)[C@]1(O)CC[C@H]2[C@@H]3CCC4=CC(=O)CCC4=C3[C@@H](c3ccc(C(C)=O)cc3)C[C@@]21C`, the growth was -41% (active).

Take `Cc1ccc(NC(=O)/C=C/c2ccccc2)c(C(N)=O)c1`: the growth was 60.7% (inactive).

For the molecule `CCOc1cc2ncc(C#N)c(Nc3ccc(OCc4cccc(F)c4)c(Cl)c3)c2cc1NC(=O)CC1CCSS1` (stereo unspecified), the growth is 88.5% (inactive).

On to `CCOC(=O)c1c(C(=O)OCC)c2cc(-c3ccn4c(C(=O)c5ccccc5)c(C(=O)OCC)c(C(=O)OCC)c4c3)ccn2c1C(=O)c1ccccc1`, for which the growth is 98.4% (inactive).

For `NC(=O)c1cc(Br)ccc1NC(=O)/C=C/c1ccccc1`, the growth is 65.7% (inactive).

In the case of `COC(=O)[C@@H]1CCCN1C(=O)[C@@H]1CCCN1C(=O)[C@H](Cc1ccccc1)NC(=S)Nc1cc(C(F)(F)F)cc(C(F)(F)F)c1`, the growth was 82.4% (inactive).

Turning to `COc1ccc(-c2cc(=O)c3c(OC)c4ccoc4cc3o2)cc1`, the growth is 116% (inactive).

As to `NC(=NCCCC1(c2ccccc2)CCCC1)Nc1ccc(Cl)cc1`, the growth was 65.5% (inactive).

For the molecule `COC(=O)c1ccc(Cn2cnc3c(N)ncnc32)cc1`, the growth was 114% (inactive).

In the case of `Cc1ccc2oc(=O)cc(C3c4ccc([nH]4)C(c4cc(=O)oc5ccc(C)cc45)c4ccc([nH]4)C(c4cc(=O)oc5ccc(C)cc45)c4ccc([nH]4)C(c4cc(=O)oc5ccc(C)cc45)c4ccc3[nH]4)c2c1` (stereo unspecified), the growth is -58.9% (active).

Turning to `O=C1c2cccc3cccc(c23)C(=O)N1CCCCN1CCN(CCCCOc2ccc(-c3nc4ccc(N5CCOCC5)cc4[nH]3)cc2)CC1`, the growth was 80.6% (inactive).

`Cn1cc(-c2nonc2-c2cn(C)c3ccc(F)cc23)c2cc(F)ccc21`: the growth was 85.7% (inactive).

On to `CCOC(=O)n1cc(-c2nonc2-c2cn(C)c3ncccc23)c2cc(F)ccc21`, for which the growth was 81.3% (inactive).

On to `C=CC(COC(c1ccccc1)(c1ccccc1)c1ccccc1)N(CC)CC` (stereo unspecified), for which the growth was 77.6% (inactive).

In the case of `COCCNc1ccc2c3c(cccc13)C(=O)N(CCN(C)C)C2=O`, the growth was 32.1% (inactive).

`O=C1CC(=NCC(=O)n2c(-c3ccccc3)nc3ccccc32)NN1`: the growth is 107% (inactive).

Take `CC/C=C\C[C@H]1C/C=C2/C(=O)C=C[C@H]2C/C=C\CCCC(=O)O1`: the growth was 24.7% (inactive).

Turning to `CCOC(=O)c1sc2nc(-c3cccc(OC)c3)nc(N3CCOCC3)c2c1C`, the growth was 92.8% (inactive).

Consider `CC(=O)Nc1ccc(S(=O)(=O)Nc2cccc(-c3nc(-c4ccc(NC(=O)c5cccnc5)cc4Cl)no3)c2)cc1`, for which the growth is 41.7% (inactive).

Regarding `COc1nc2c(c(=O)n1C)CN(Cc1ccccc1)C=N2`, the growth was 103% (inactive).

As to `CCC(=O)c1ccc(Cl)s1`, the growth is 105% (inactive).

Regarding `O=S(=O)(Nc1ccc(I)cc1F)c1ccc(-c2cnc(C3CC3)o2)cc1`, the growth is 69.1% (inactive).

Consider `Cc1ccccc1COc1ccc(-c2onc(C)c2-c2ccc(Cl)cc2)cc1`, for which the growth is 75.5% (inactive).

In the case of `O=C(/C=C/c1ccc(C(F)(F)F)cc1)Nc1ccc(C=C2c3ccccc3C(=O)c3ccccc32)cc1`, the growth was 62.1% (inactive).

For `COc1cccc2c1C(=O)c1c(O)c3c(c(O)c1C2=O)C[C@](O)(C(=O)CO)C[C@H]3O[C@@H]1C[C@@H](NC(=O)CCCN(C)C2(c3ccc(F)cc3)CC3CCC2C3)[C@H](O)[C@@H](C)O1` (stereo partly specified), the growth is -94.2% (active).

Regarding `O=C(O)c1ccc(NC(=O)c2ccc(-c3cccc([N+](=O)[O-])c3)o2)cc1`, the growth is 105% (inactive).

As for `O=c1cc(CSc2nnc(SCc3cc(=O)oc4c3ccc3ccccc34)o2)c2ccc3ccccc3c2o1`, the growth was 109% (inactive).

Turning to `O=C(COc1ccc(/C=C2\COc3ccccc3C2=O)cc1)Nc1nccs1`, the growth is 89.3% (inactive).

As for `NC(=NCCCOc1ccc(Cl)cc1)Nc1ccc(Cl)cc1`, the growth was 58.4% (inactive).

As to `N#CN1CC[C@H](C(=O)Nc2cc3cc(C(N)=O)ccc3cn2)C1`, the growth is 4.19% (active).

For the molecule `N#CCCN=Nc1c(O)[nH]c2ccc(F)cc12`, the growth was 94.1% (inactive).

As to `Nc1nc2ncc(CCNc3ccc(C(=O)O)cc3)nc2c(=O)[nH]1`, the growth was 104% (inactive).

Consider `COc1cccc(-c2nc3sccn3c2-c2ccnc(NCCNS(=O)(=O)c3ccc(F)cc3)c2)c1`, for which the growth was 41.6% (inactive).
